Only some compounds are listed: those with a hit (about 3.1% of all), similar ones and a draw of the others.
Mot1-301 SUMO = inhibitors of SUMOylation pathway: yeast Mot1-301 growth rescue; 320,000 compounds, 1% hits; growth rescue, % at 18.8 µM; S. cerevisiae Mot1-301 growth rescue, ATP luminescence, 38.5C; percent above DMSO median, 100 means doubled;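 active = every valid replicate shows activation above 250% relative to neutral control wells; inactive = the rest, any valid replicate at or below 250%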;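 also: OY570 slx delta 5 strain wells were the positive control but not used for scaling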
Calb FLC = C. albicans growth modulation with fluconazole | C. albicans CaCi-2 (fluconazole-resistant clinical isolate) + fluconazole, Alamar Blue growth, 48 h | growth inhibition, % (test concentration not listed) | 300,000 compounds, 0.57% hits;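 active = growth inhibition above about 58% in most replicates, limit read from the data, passing the limit was not always enough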;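 also: all wells also contain fluconazole at 8 µg/ml as a sub-toxic cotreatment; 0% = median of DMSO wells and 100% = median of geldanamycin control wells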
ATG4B inhibitor = inhibitors of human ATG4B cysteine protease. Q9Y4P1. ATG4B cleavage of LC3-PLA2, NBD-HPC fluorescence, 1 h. inhibition, % at 8.33 µM. 340,000 compounds, 0.51% hits. AID 504462; in the data active = inhibition above about 40%
Target sequence (Q9Y4P1 whole entry, looked up): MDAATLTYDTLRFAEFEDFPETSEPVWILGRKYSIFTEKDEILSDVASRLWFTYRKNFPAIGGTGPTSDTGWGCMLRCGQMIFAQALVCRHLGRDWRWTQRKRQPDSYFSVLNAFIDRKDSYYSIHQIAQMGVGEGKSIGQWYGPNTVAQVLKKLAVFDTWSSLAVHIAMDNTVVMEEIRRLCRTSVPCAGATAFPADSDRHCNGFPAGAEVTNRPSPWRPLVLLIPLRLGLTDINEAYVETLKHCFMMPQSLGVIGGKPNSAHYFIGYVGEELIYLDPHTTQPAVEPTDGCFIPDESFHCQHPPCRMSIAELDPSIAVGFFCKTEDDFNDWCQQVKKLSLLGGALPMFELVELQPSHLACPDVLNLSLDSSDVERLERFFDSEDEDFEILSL
NadD block = blocks S. aureus nicotinate mononucleotide adenylyltransferase; AID 602399; purified NadD enzyme, colorimetric absorbance read-out; inhibition, % at 20 µM; 360,000 compounds, 0.78% hits; in the data active = inhibition above about 26%
FAS TE block = blocks the thioesterase domain of human fatty acid synthase. 360,000 compounds, 0.67% hits. P49327. recombinant FAS-TE, OMFH fluorogenic substrate, fluorescence endpoint. inhibition, % at 15 µM. AID 602261;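 active = compounds whose normalised, plate-corrected inhibition of enzyme fluorescence in the single-dose primary screen is 50% or more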;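 also: 0% = DMSO with enzyme and 100% = substrate without enzyme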
Mot1 SUMO dose = yeast SUMO pathway inhibition in dose response; growth activity, percent, % at 42 µM; 2,300 tested, under 10 active; shares compounds with Mot1-301 SUMO; S. cerevisiae Mot1-301 galactose growth, ATP luminescence, 24 h; -100 = growth of slx-deleted rescue strain;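 active = Signal drops as the depositor expects, and the fitted half-maximal dose is no more than ten times the top valid tested dose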;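 also: more negative values mean stronger growth rescue toward the control strain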
Numbers without * were called inactive; ? = inconclusive; nt = no result given; + = active, no number; ! = not confirmed by another sample.

SMILES	Mot1-301 SUMO	Calb FLC	ATG4B inhibitor	NadD block	FAS TE block	Mot1 SUMO dose
CC(C(=O)Nc1ccccc1-c1ccccc1)N1CCN(Cc2ccccc2)CC1 (configuration not stated)	528*	-6	26	-6	17	0
Cc1[nH]oc(=O)c1N=Nc1ccccc1	465*	-5	3	-1	-8	1
Cc1ccc(C(=O)N/C(=C/c2ccccc2)C(=O)NCC2CCCO2)cc1 (configuration not stated)	399*	25	-2	1	0	0
CC(C)C(NC(=O)c1ccccc1F)C(=O)NCc1ccccc1 (configuration not stated)	-8	-3	-1	1	-6	nt
Cc1ccc(S(=O)(=O)N2CCN(C(=O)Cc3c(F)cccc3Cl)CC2)cc1	36	2	-13	-8	14	nt
O=C(c1ccccc1F)N1CCCc2ccccc21	495*	-13	-4	0	-1	0
C[C@H](CO)N1C[C@H](C)[C@@H](CN(C)S(=O)(=O)c2cn(C)cn2)Oc2cc(Br)ccc2S1(=O)=O	nt	nt	nt	7	-6	nt
O=C(COC(=O)c1cc(S(=O)(=O)N2CCCC2)ccc1O)Nc1ccc(S(=O)(=O)N2CCOCC2)cc1	-14	5	-9	-2	-2	nt
Cc1ccc(NC(=O)CSCC(=O)Nc2ccccc2N2CCCC2)cc1	421*	4	12	1	1	0
Cc1cc(C)c2[nH]c(O)c(N=NC(=S)NCC3CCCO3)c2c1 (configuration not stated)	16	24	-16	6	-5	nt
CCN(CC(=O)N1CCOCC1)S(=O)(=O)c1ccc2ccccc2c1	-5	-3	-3	4	-6	nt
COc1ccc([C@H]2N[C@]3(CCCN(Cc4ccc(C(F)(F)F)cc4)C3=O)[C@H]3C(=O)N(Cc4ccccc4)C(=O)[C@@H]23)cc1	nt	nt	nt	11	22	nt
CC1C(=O)C(C)C(c2ccco2)NC1c1ccco1 (configuration not stated)	-17	13	-4	-8	-6	nt
COCCN1C=C(C(=O)OC)C(c2cc3c(cc2Br)OCO3)C(C(=O)OC)=C1	557*	-12	9	nt	nt	0
CCOc1ccc2nc(CN3CCN(Cc4ccccc4OCC)C(CCO)C3)ccc2c1 (configuration not stated)	511*	-1	-11	-2	0	0
COc1ccc(C(=O)CC(=O)C(=O)Nc2ccc(C)c(Cl)c2)cc1	918*	-4	-13	5	0	1
COCc1[nH][nH]c(=O)c1C=Nc1ccc(OC(F)(F)F)cc1	801*	-11	-9	-1	-8	0
Cc1cccc(OCc2nnc(SCC(=O)O)n2-c2ccccc2)c1	+	1	0	3	-7	1
Fc1ccc(-n2nnc(-c3ccnc4ccccc34)n2)cc1	9	-5	-4	-2	6	nt
CCOc1ccccc1CN1CCN(Cc2ccon2)CC1CCO (configuration not stated)	817*	?	3	-3	-4	0
CC(C)CC(c1nnnn1C1CCCCC1)N1CCN(C(=O)c2ccco2)CC1 (configuration not stated)	706*	9	2	-3	-3	0
COC(=O)Oc1ccc(/C=N/NS(=O)(=O)c2ccccc2)cc1OC	627*	0	-5	-1	-6	0
C/C(=N\NC(=O)C1CC1)c1ccccc1O	640*	-2	10	-3	0	nt
CSc1nsc(SCC(=O)Nc2cccc(C(=O)O)c2)n1	782*	16	-4	-2	-4	1
C[C@H](CO)N1C[C@H](C)[C@@H](CN(C)C(=O)NC2CCCCC2)Oc2ccc(NC(=O)Nc3ccc(C(F)(F)F)cc3)cc2C1=O	-5	nt	-3	-9	12	nt
SMILES	Mot1-301 SUMO	Calb FLC	ATG4B inhibitor	NadD block	FAS TE block	Mot1 SUMO dose
CCN(CC)S(=O)(=O)c1ccc(N2CCCC2)c(C(=O)OCC(=O)Nc2cc(C)on2)c1	544*	-8	-9	-5	11	0
O=c1/c(=C/c2ccco2)sc2nc(-c3ccccc3Br)nn12	381*	nt	4	4	-1	1
CC(=O)c1cc(C#N)c(N2CCOCC2)nc1C	-17	-6	-3	0	-2	nt
COc1ccc(CNC(=O)CN2CCC(NC(=O)c3cccc(OC)c3)CC2)cc1	nt	nt	-7	-7	-1	nt
COc1ccc(/C=C(\NC(=O)c2ccc(C)cc2)C(=O)NCCN2CCOCC2)cc1	1	-1	-2	4	0	nt
O=C(Nc1ccc([N+](=O)[O-])cc1)c1ccccc1F	-12	8	3	1	6	nt
Cc1ccc(-c2cc3nc(NCCc4ccncc4)n(C)c(=O)c3s2)cc1	nt	nt	nt	11	-6	nt
COC(=O)C1=CO[C@@H](O[C@@H]2O[C@H](CO)[C@@H](O)[C@H](O)[C@H]2O)C2C1CC(O)O[C@H]2C (some centres not stated)	9	nt	-8	-1	-9	nt
CCCN1C(=O)/C(=C/c2cc(C)n(C)c2C)SC1=Nc1ccc(OC)cc1	7	0	10	7	33	nt
COc1cccc(CNC(=O)[C@@H]2CCCN2C(=O)[C@@H]2CCCN2C(=O)c2cccs2)c1	nt	nt	nt	1	-12	nt
Cc1cc(C)n2c(SCC(=O)N(C)C3CCCCC3)nnc2n1	-4	2	1	0	0	nt
CN(CCOc1ccc(Cl)cc1)C(=O)Cc1ccc(S(=O)(=O)N2CCOCC2)s1	0	nt	-14	-7	8	nt
CCC(=O)N1CCc2cc(S(=O)(=O)CCC(=O)Nc3ccc(OC)cc3)ccc21	19	-13	4	1	-3	nt
O=C(OCCCCOC(=O)c1ccccc1)c1ccccc1	529*	-2	-3	-6	40	0
COc1ccc(CN2CCNC(=O)C2CC(=O)N(C)CCC2CCOCC2)c(OC)c1 (configuration not stated)	7	8	2	2	-4	nt
Cc1cccc(N(CC(=O)NCCc2ccccc2)C(=O)c2csnn2)c1	211	2	-6	-2	-1	nt
CCOCCCNC(=O)C(c1ccc(OC)cc1)N(Cc1ccc2c(c1)OCO2)C(=O)CNC(C)=O (configuration not stated)	442*	-7	-7	-1	-4	1
O=C1CC(c2c[nH]c3ccccc23)C(=O)N1c1ccccc1 (configuration not stated)	709*	31	-8	-2	-2	0
COc1ccc(NC(=O)Cn2nnc(C(=O)Nc3ccc(F)c(Cl)c3)c2N)cc1	477*	19	6	6	-2	0
CCN(C(=O)CCS(=O)(=O)c1ccc2c(c1)oc(=O)n2C)c1ccc(OC)cc1	378*	3	3	-3	5	0
Cc1noc(C)c1S(=O)(=O)N1CCCC(C(=O)NCC2CCCO2)C1 (configuration not stated)	+	12	-5	-3	-4	0
Cc1cc(C)c(S(=O)(=O)Nc2ccc3c4c(cccc24)CC3)c(C)c1	0	9	11	8	23	nt
COc1ccc(CC(=O)NCCN2CCOCC2)cc1	395*	9	-3	-1	-2	0
O=C(Nc1ccc(F)cc1F)N1CCCN(c2ccc(C(F)(F)F)cn2)CC1	548*	12	-3	-2	0	-1
O=C(Cc1ccc([N+](=O)[O-])cc1)OCc1c(F)cccc1Cl	12	-1	-1	-5	36	nt

Screening results from PubChem BioAssay.
